Measured values taken from the supplement of paper PMC8975748.
Counter-ions that a name gives are not always drawn.

The molecules below were run on Saccharomyces cerevisiae BY4741 SeMeCo community (assay: z-score of subpopulation abundance vs DMSO median, subpopulation auxotrophic for LUM; higher = larger share of this subpopulation than in DMSO controls). Details: 10 µM; 24 h; SM minimal medium; subpopulation (auxotrophy): LUM.
Experimental: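 Fluorescent four-plasmid SeMeCo (self-establishing metabolically cooperating S. cerevisiae BY4741 community; plasmids pH-mRuby2, pL-mWasabi, pU-eCFP, pM-TagRFP657) was grown 24 h in minimal SM medium with each Selleck FDA-approved drug at 10 µM in 384-well plates. Cells were fixed and imaged by high-content confocal microscopy. For each auxotrophic subpopulation (and the prototroph), a z-score gives the deviation from the DMSO vehicle-control population median.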

Compound | z-score of subpopulation abundance
Cc1cc(C(C#N)c2ccc(Cl)cc2)c(Cl)cc1NC(=O)c1cc(I)cc(I)c1O (centres undefined) [Closantel] | 0.43
CN(C)C(=O)Oc1ccc[n+](C)c1 [Pyridostigmine Bromide] | -0.35
Oc1cc(Cl)ccc1Oc1ccc(Cl)cc1Cl [Triclosan] | 0.02
N#Cc1nn(-c2c(Cl)cc(C(F)(F)F)cc2Cl)c(N)c1[S+]([O-])C(F)(F)F (centres undefined) [Fipronil] | -0.72
CC(C)=CCOc1c2occc2cc2ccc(=O)oc12 [Imperatorin] | 0.74
NCCc1c[nH]c2ccc(O)cc12 [Serotonin HCl] | -0.88
C=CC[C@]1(O)CC[C@H]2[C@@H]3CCC4=CC(=O)CCC4=C3C=C[C@@]21C [Altrenogest] | -0.14
C=CN1CCCC1=O.II [Povidone iodine] | 0.83
CN(C)[C@@H]1C(=O)C(C(N)=O)=C(O)[C@@]2(O)C(=O)C3=C(O)c4c(O)cccc4[C@@](C)(O)[C@H]3C[C@@H]12 [Tetracycline HCl] | -0.52
CC(C)N(CCC(C(N)=O)(c1ccccc1)c1ccccn1)C(C)C (centres undefined) [Disopyramide] | 0.92
CC[N+](C)(CC)CCOC(=O)C(O)(c1ccccc1)c1ccccc1 [Methylbenactyzine Bromide] | -1.06
CNC1CC(N)C(O)C(OC2OC(CO)C(O)C3OC4(OC(C(N)CO)C(O)C(O)C4O)OC23)C1O (centres undefined) [Hygromycin B] | -0.17
COc1ccc(C(CN(C)C)C2(O)CCCCC2)cc1 (centres undefined) [Venlafaxine HCl] | 1.02
COc1ccc(C(CN(C)C)C2(O)CCCCC2)cc1 (centres undefined) [Venlafaxine] | 0
Cn1cc(C2=C(c3cn(C4CCN(Cc5ccccn5)CC4)c4ccccc34)C(=O)NC2=O)c2ccccc21 | -0.2
CN1[C@@H]2CC[C@H]1C[C@@H](OC(=O)[C@H](CO)c1ccccc1)C2 [Hyoscyamine] | -0.43
CC(NC(C)(C)C)C(=O)c1cccc(Cl)c1 (centres undefined) [Amfebutamone (Bupropion) HCl] | -0.86

Compound | z-score of subpopulation abundance
Cc1cc(O)ccc1Cl [Chlorocresol] | -0.61
COc1ccc(C=O)cc1 [p-Anisaldehyde] | -0.69
CCN(C)C(=O)Oc1cccc([C@H](C)N(C)C)c1 [Rivastigmine] | -0.27
N[C@@H]1C[C@H]1c1ccccc1 [Tranylcypromine (2-PCPA) HCl] | -0.84
CC[C@@]1(O)C(=O)OCc2c1cc1n(c2=O)Cc2cc3ccccc3nc2-1 [Camptothecin] | -0.25
CCN1CC2(OC(=O)c3ccccc3NC(C)=O)CCC(OC)C34C1C(CC23)C1(O)CC(OC)C2CC4C1(O)C2OC (centres undefined) [Lappaconitine] | 0.98
COc1ccc2[nH]cc(CCN)c2c1 [5-Methoxytryptamine] | 0.78
CN1c2ccccc2C(NCCCCCCC(=O)O)c2ccc(Cl)cc2S1(=O)=O (centres undefined) [Tianeptine sodium] | 0.15
CN(C)[C@@H]1C(=O)C(C(N)=O)=C(O)[C@@]2(O)C(=O)C3=C(O)c4c(O)cccc4[C@@](C)(O)[C@H]3[C@H](O)[C@@H]12 [Oxytetracycline (Terramycin)] | 0.18
Oc1cccc2cccnc12 [8-Hydroxyquinoline] | -0.89
C[C@H]1O[C@H](O[C@H]2[C@H](O)[C@@H](O)[C@@H](O)[C@H](O)[C@@H]2O)[C@@H](N)C[C@@H]1NC(=N)C(=O)O [Kasugamycin hydrochloride] | 0.34
C=C(C)[C@H]1Cc2c(ccc3c2O[C@@H]2COc4cc(OC)c(OC)cc4[C@@H]2C3=O)O1 [Rotenone (Barbasco)] | -0.01
CN1[C@@H]2CC[C@H]1C[C@@H](OC(=O)C(CO)c1ccccc1)C2 (some centres undefined) [Atropine sulfate monohydrate] | 0.28
NCC(O)c1ccc(O)cc1 (racemic) [(+,-)-Octopamine HCl] | 0.58
Nc1ccncc1 [4-Aminopyridine] | 0.34
CCOC(=O)Nc1ccc(NCc2ccc(F)cc2)cc1N [Retigabine 2HCl] | -0.01
C=C[C@H]1CN2CC[C@H]1C[C@H]2[C@H](O)c1ccnc2ccccc12 [Cinchonidine] | 0.19
